Screens (PubChem)
The full list was thinned out, with hits kept by preference.
PKM2 inh: inhibitors of human pyruvate kinase M2. 0.058% of 260,000 active. P14618. Potency, µM (titrated, usually from 57.5 µM), for inactives: top-dose activity change, negative = inhibition, actives largely listed as inhibitors. purified PKM2, ATP generation, Kinase-Glo luminescence; further: potency means the concentration at half of the fitted maximal effect; nearly all actives have a fitted effect of over 60% in size
Target sequence (P14618 whole entry, looked up): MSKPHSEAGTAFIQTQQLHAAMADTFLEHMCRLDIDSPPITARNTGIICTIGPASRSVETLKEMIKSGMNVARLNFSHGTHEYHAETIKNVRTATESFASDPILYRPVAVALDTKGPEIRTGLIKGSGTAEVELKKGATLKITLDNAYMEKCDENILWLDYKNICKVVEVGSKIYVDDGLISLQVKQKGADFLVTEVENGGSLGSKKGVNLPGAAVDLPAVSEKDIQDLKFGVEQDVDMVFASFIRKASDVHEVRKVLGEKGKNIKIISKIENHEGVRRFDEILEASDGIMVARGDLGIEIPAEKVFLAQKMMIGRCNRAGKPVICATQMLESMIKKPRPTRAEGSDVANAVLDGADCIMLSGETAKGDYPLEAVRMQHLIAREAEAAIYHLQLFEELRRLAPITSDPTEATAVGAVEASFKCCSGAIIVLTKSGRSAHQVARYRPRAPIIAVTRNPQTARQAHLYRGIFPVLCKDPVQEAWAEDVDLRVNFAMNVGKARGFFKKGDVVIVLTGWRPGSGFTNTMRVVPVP
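Coupled luciferase luminescence (Kinase-Glo) detects ATP generated from 0.1 mM ADP and 0.5 mM PEP in imidazole buffer pH 7.2 with KCl, MgCl2; 1 h at room temperature. Enzyme at intermediate activity; normalized to uninhibited and no-enzyme controls.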
PKM2 inh dose: PKM2 (human) inhibition, concentration-response confirmation; purified hPK-M2, Kinase-Glo ATP luminescence, 1 h; 50% of 55 active; shares compounds with PKM2 inh; Potency, µM (titrated, usually from 57.5 µM), without a hit: at the top dose activity change, negative = inhibition, usual class: inhibitors
PKM2 FLuc cs: firefly luciferase inhibition counter-screen; shares compounds with PKM2 inh; Kinase-Glo firefly luciferase, luminescence, 8 min; Potency, µM (series often up to 57.5 µM), for the others: at the highest dose activity, negative = inhibition, usual class: inhibitors; 30% of 55 active; AID 2265
PKM2 LDH couple: blocks human pyruvate kinase M2 in LDH-coupled assay. Potency, µM (highest dose often 57.5 µM), for inactives: at the highest dose activity change, negative = inhibition, actives largely listed as inhibitors. AID 2267. shares compounds with PKM2 inh. purified hPK-M2, LDH-coupled NADH fluorescence kinetic. 55 tested, under 10 active
* = called active by the depositor; ? = inconclusive. The call rests on the fitted dose curve; in most records, active means well fitted curve in the direction sought with a large enough effect; inconclusive means small, poorly fitted or top-dose-only effect, or another doubt; inactive means no such curve, though single readings can be large; an effect the other way counts as inactive or inconclusive.

SMILES	PKM2 inh	others
CN1C(=O)C(=Cc2ccc(OCCN(C)c3ccccn3)cc2)C(=O)N(C)C1=O	37%
O=C1c2ccccc2C(=O)N1SC1CCCCC1	35%
Cc1ccccc1N(CC(=O)NC1CCCC1)C(=O)c1csnn1	58%
Nn1c(COc2ccc(Cl)cc2)n[nH]c1=S	79%
O=c1c2ccccc2[se]n1-c1ccccc1	6.3µM*	PKM2 inh dose=5.8µM*;PKM2 FLuc cs=21µM*;PKM2 LDH couple=?
